Legend:
Format in all cases: functional
Plasmodium falciparum [1] = assay: GSK_TCMDC: Inhibition of Plasmodium falciparum 3D7 in whole red blood cells, using parasite LDH activity as an index of growth. Test compounds present at 2uM
Plasmodium falciparum [2] = assay: GSK_TCMDC: Inhibition of Plasmodium falciparum Dd2 in whole red blood cells, using parasite LDH activity as an index of growth. Test compounds present at 2uM
HepG2 = assay: GSK_TCMDC: Percent inhibition of human HepG2 cell line. Test compounds present at 10uM.

Row | Structure (SMILES) | Inhibition (Plasmodium falciparum [1]) | Inhibition (Plasmodium falciparum [2]) | Inhibition (HepG2)
1 | Br.CC1(C)NC(N)=NC(=N)N1OCCc1ccccc1 | 96% | 95% | 70%
2 | O=C(Nc1cccc(CN2CCCN(Cc3cccc(Cl)c3)CC2)c1)c1ccc(-c2ccccc2)cc1.O=C(O)C(F)(F)F | 86% | 14% | 44%
3 | Cc1cc(N[C@@H](Cc2ccccc2)C(=O)NC2CCCC2)nc(NCc2ccccc2C)n1.O=C(O)C(F)(F)F | 91% | 20% | 2%
4 | CN(C)c1ccc(/C=C2\S/C(=N\c3ccccc3)N(c3ccccc3)C2=O)cc1[N+](=O)[O-] | 96% | 82% | 9%
5 | Cl.NOCCCCOc1ccccc1 | 99% | 2% | 12%
6 | Cc1cc(Nc2ccc3c(c2)CCC3)n2ncnc2n1 | 86% | 48% | 4%
7 | CC(=O)N(C)/N=C/[C@H](CCc1ccccc1)NC(=O)[C@H](CC(C)C)NC(=O)c1cccc(OCCN2CCOCC2)c1 | 89% | 65% | 5%
8 | COc1ccc(NC(=O)c2c(NC(=O)c3cccs3)sc3c2CCCC3)cc1 | 97% | 4% | 4%
9 | CC(=O)Nc1cccc(C(=O)Nc2ccc(-c3cccc(-c4nc5cccc(C)c5[nH]4)c3)cc2)c1 | 100% | 50% | 86%
10 | COc1cc(CS(C)(=O)=O)ccc1Nc1nccc(-c2c(-c3cccc(NC(=O)c4c(F)cccc4F)c3)nn3ccccc23)n1 | 92% | 71% | 46%
11 | Oc1ccc2[nH]cc(C3CCN(CCCCCCCCCN4CCC(c5c[nH]c6ccc(O)cc56)CC4)CC3)c2c1 | 100% | 2% | 22%
